In PubChem BioAssay AID1259312 (Keith Lab, Institute of Cancer Science, University of …, 2017):
The campaign covered roughly 4,500 compounds. About 200 (4.4%) were called active. What follows is part of a selection rich in actives, with near analogues and random picks from the rest. Unmarked numbers belong to inactive results.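 Rule for the calls: active = cell survival measured by absorbance rises more than 2.5-fold over infected cells without compound; inactive = the rest.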

Test: survival after telomere uncapping, modulators, primary screen, cell-based (AID 1259312);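 note: virus expresses mutant telomerase RNA that uncaps telomeres and kills cells; compound added 2 days after infection so exposure lasts 3 days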
Conditions: HCT116 + Ad-hTR-mut, MTT, 5 d; at 10 µM, active compounds read high
With `O=C1CC(c2cc3c(cc2Br)OCO3)c2ccc3ccccc3c2N1` (configuration not stated) the fold change was 1.01. Compound `CCCCNC(=O)C(=O)NCCCn1ccnc1` has a fold change of -3.64. Work on `Cc1c(Br)c([N+](=O)[O-])nn1CC(=O)O` yielded a fold change of 1.12. In the case of `O=[N+]([O-])c1ccccc1-n1ccnc1`, the fold change is reported as -1.71. For `O=[N+]([O-])c1ccc(S(=O)(=O)n2cnc3ccccc32)cc1`, the fold change was 3.41 (active). With `N#CC1(C#N)C(c2ccc(O)cc2)C(C(=O)c2ccccc2)N2c3ccccc3C=CC21` (configuration not stated) the fold change was 1.02. For `O=C(O)C1=NN(c2ccc(S(=O)(=O)O)cc2)C(=O)C1`, the fold change was 1.74. In the case of `CN(Cc1cc([N+](=O)[O-])c(O)c2ncccc12)C1CCCCC1`, the fold change is reported as 3 (active). Work on `Cc1ccc(C(c2c(C)[nH]n(-c3ccccc3)c2=O)c2c(C)[nH]n(-c3ccccc3)c2=O)o1` yielded a fold change of 1.83. For `NCCCNc1ccc([N+](=O)[O-])cc1Cl`, the fold change was 1.09. `O=C1c2ccccc2NC2(C(=O)Nc3ccccc32)N1c1ccc2c(c1)oc1ccccc12` (configuration not stated) showed a fold change of 1.13. For `O=S(=O)(Nc1nc2ccccc2nc1N1CCOCC1)c1ccccc1`, the fold change was -1.42. Work on `NC(=O)CSc1cccc2cccnc12` yielded a fold change of -2.76. `c1ccc2c(Cc3ccncc3)c3ccccc3nc2c1` gave a fold change of -1.25. For `COc1ccc(OC)c(NS(=O)(=O)c2cc(Cl)ccc2Cl)c1`, the fold change was 1.1. `Nn1c(-c2cccs2)nc2ccccc2c1=O` gave a fold change of -1.03. Work on `Clc1ccccc1/C=C/c1nnc(-c2ccccc2Cl)o1` yielded a fold change of -1.03. `OCC1OC(OC2OC(CO)C(O)C(O)C2O)C(O)C(O)C1O` (configuration not stated) gave a fold change of -1.63. With `O=c1c2ccccc2c2nc3c(c(-c4cccc(Br)c4)c12)c(=O)c1ccccc13` the fold change was -1.26. `Cc1ccc(-c2nc(Cn3c(-c4cscn4)nc4ccccc43)cs2)cc1` gave a fold change of -1.62. In the case of `CC1CC2=C(C(=O)O1)C(c1cccs1)C(C#N)=C(N)O2` (configuration not stated), the fold change is reported as 2.62 (active). For `CN1N=C(C(=O)O)CCC1=O`, the fold change was 2.58 (active). For `NC(Cc1cc(F)ccc1F)C(=O)O` (configuration not stated), the fold change was -3.72. For `OCC1(O)OC[C@H](O)[C@@H](O)[C@@H]1O` (some centres not stated), the fold change was 2.95 (active). Compound `CC(C)(C)c1cc(C(C)(C)C)c(O)c(C(C)(C)C)c1` has a fold change of -1.04. In the case of `Cn1cnnc1-c1ccc(N)cc1`, the fold change is reported as -1.13. With `Oc1ccc2c(c1)c1c3n2CCNC3CCC1` (configuration not stated) the fold change was -1.09. With `Cc1[nH][nH]c(=O)c1C1(C(C#N)C#N)C2CC3CC(C2)CC1C3` (configuration not stated) the fold change was 2.9 (active). In the case of `O=[N+]([O-])c1ccc(NCCc2cccs2)nc1`, the fold change is reported as 2.58 (active). In the case of `N[C@@H](CSCC(=O)O)C(=O)O`, the fold change is reported as 2.87 (active). With `CC(C)(C)c1[nH]nc2c1C1(C(=O)Nc3ccccc31)C(C#N)=C(N)O2` (configuration not stated) the fold change was 4.19 (active). For `CC(N)c1nc(-c2cccnc2)no1` (configuration not stated), the fold change was -2.47. Work on `Brc1ccccc1-c1nnc(C(c2ccccc2)c2ccccc2)o1` yielded a fold change of -1.33. `O=C(NC1CCCCCCC1)c1ccc(COc2c(F)c(F)cc(F)c2F)o1` showed a fold change of -1.24. For `COc1ccc(N/C=C(\C#N)C(N)=S)cc1OC`, the fold change was -3.68. In the case of `COCCNS(=O)(=O)c1ccccc1`, the fold change is reported as -1.41. For `O=C1/C(=C/c2c(N3CCOCC3)nc3ccccn3c2=O)SC(=S)N1CC1CCCO1` (configuration not stated), the fold change was -1.1. For `O=[N+]([O-])c1ccc(N=Cc2cc(Br)cc(Br)c2O)c(O)c1`, the fold change was “inactive”. For `O=C(O)CN1C(=O)C(=O)c2cc(Br)ccc21`, the fold change was -1.45. `O=C1CN(C(=O)CSC2CCS(=O)(=O)C2)c2ccccc2N1` (configuration not stated) showed a fold change of -1.24. In the case of `CCc1ccc(C2C(C#N)=C(N)OC3=C2C(=O)CCC3)s1` (configuration not stated), the fold change is reported as 1.35. `Nc1c(Cl)cc(-c2nc3ccccc3o2)cc1Cl` gave a fold change of 1.24. For `N#CC1=C(N)n2c(s/c(=C\c3ccc(Br)cc3)c2=O)=C(C#N)C1c1ccc(Br)cc1` (configuration not stated), the fold change was -1.13. For `CC(C)NC(=O)CC(=O)NN=C1CCCC1`, the fold change was 1.85. With `O=[N+]([O-])c1cccc(N2Cc3ccccc3C2)c1` the fold change was -1.27. With `CN1C2CC(OC(=O)C(CO)c3ccccc3)CC1C1OC12` (configuration not stated) the fold change was 2.65 (active). In the case of `O=c1n(Cc2ccon2)c2ccccc2n1Cc1ccon1`, the fold change is reported as -2.68. With `O=C(O)c1ccn[nH]1` the fold change was 3.42 (active). In the case of `O=C1NC(=O)/C(=C\c2ccc(-c3cccc(C(F)(F)F)c3)o2)S1`, the fold change is reported as -1.8. In the case of `Nc1nnc(SCc2cccc(CSc3nnc(N)s3)n2)s1`, the fold change is reported as 1.27. In the case of `NC(=S)NCCC[C@H](N)C(=O)O`, the fold change is reported as 1.05. With `CSc1nnnn1-c1ccccc1` the fold change was -1.25.
